These results are taken from PubChem BioAssay AID2315 (National Center for Advancing Translational Sciences (NCATS), 2010).

Hit rate of the full screen: of about 290,000 compounds, about 27,000 (9.3%) were called active. The list comes from a sample in which actives are over-represented; it also holds similar structures and randomly drawn compounds. A number with no mark means an inactive call. No stated cut-off is given here; in the data, active means inhibition mostly above about 28% (no sharp cut-off); inactive means mostly below about 43%. Where a SMILES comes first, the peptide text is derived from it. [ ]: non-standard residue; d: D form. The star is where a group is joined. ξ: configuration not given here. Cbz = O=C(OCc1ccccc1)*; ξL = CC(C)CC(N)C(=O)O; ξP = O=C(O)C1CCCN1

This test is described as follows: A qHTS for Small Molecule Inhibitors of Shiga Toxin. Further: 0% is about no effect. The note with it: Vero cells, Shiga toxin protein synthesis inhibition reporter; at 38.7 µM, stronger effect = higher value. (In general: qHTS replaces the single test concentration by a dilution series.)
As usually defined, the inhibition is the change of the read-out against control, counted positive when it falls. As to `O=C(Nc1nnc(-c2ccc(Cl)cc2)o1)c1ccccc1Br`, the inhibition was 16.2%.
Next, `COc1ccc(C(=O)NCc2cn3ccccc3n2)cc1`: 8.12%; `Cn1c(SCC(=O)c2ccc(F)cc2)nnc1-c1ccccn1`: 21.4%.
Take `Cc1[nH]c(C)c(S(=O)(=O)N2CCC(C)CC2)c1C(=O)N1CCCC1`: the inhibition was -4.27%.
For the compound `O=C(Nc1ccnn1C1CCN(Cc2cccc(OCCO)c2)CC1)C1CCCC1`, the inhibition was -5.27%.
With `Cc1ccc2c(c1)N(CC(=O)N1CCC(O)CC1)C(=O)CO2` the figure was 1.8%.
For the compound `CCCCCCN=C(CC)c1c(O)n(CCCC)c(=O)[nH]c1=O`, the inhibition is -8.53%.
Next, `Cc1ccc(/C=N/NC(=O)c2cc3ccccc3cc2O)o1`: 51.6% (active); `C=CCn1c(SCc2c(C(=O)OC)sc(N)c2C(=O)OC)nnc1-c1ccc(Cl)cc1`: -13.4%.
On to `CC1CC(C)CN(c2ccc(S(=O)(=O)N3CCOCC3)cc2)C1` (stereo unspecified), for which the inhibition is 13.9%.
With `O=C(COC(=O)CCC(=O)c1cccs1)NCc1ccco1` the figure was -12.8%; with `O=S(=O)(Nc1cccc(Oc2ccc(Cl)cc2)n1)c1ccc(F)cc1`, 1.95%; with `COc1ccccc1C(C)NC(=O)Cc1ccsc1` (stereo unspecified), -7.47%.
With `Nc1ccc(C(=O)Nc2ccccc2N)cc1` the figure was 46.6%; with `COc1ccc(-c2ccc(CCC(=O)O)n2-c2ccc(O)cc2)cc1`, 4.87%; with `O=C(O)c1ccc2c(c1)C(=O)N(c1ccc(/C=C/C(=O)c3ccccc3)cc1)C2=O`, 70.9% (active).
Next, `CN1CCN(Cc2c(O)ccc3c2oc(=O)c2ccccc23)CC1`: 23.3%; `Cc1ccc(S(=O)(=O)c2nc(-c3cccs3)oc2NCc2cccnc2)cc1`: -2.32%.
In the case of `Brc1c(CSc2nncc3ccccc23)nc2ccccn12`, the inhibition is 44.5% (active).
Regarding `Cc1[nH]c(C)c(S(=O)(=O)N2CCN(c3cccc(C(F)(F)F)c3)CC2)c1C(=O)N1CCCCC1`, the inhibition was -4.18%.
With `O=C(NC1CCCC1)C(c1ccco1)N(C(=O)c1csnn1)c1ccccc1` (stereo unspecified) the figure was -6.47%.
On to `O=C(O)c1ccccc1C(=O)Nc1nc(-c2ccccc2)cs1`, for which the inhibition was -11.1%.
With `CNC(=O)c1csc(-c2ccccc2)n1` the figure was 25.9%.
With `Cc1ccc(C2Nc3cccc4cccc(c34)N2)cc1`, the inhibition was -10.1%.
With `CCN1C(=O)C(CC(=O)Nc2cc(C)ccc2C)SC1=Nc1ccc(S(N)(=O)=O)cc1` (stereo unspecified) the figure was 28.8%; with `Cc1ccc(N(Cc2ccccc2O)C(=O)c2ccccc2F)cc1`, -2.19%.
Next, `O=C(Nc1ccccc1C(=O)NCC1CCCO1)c1ccccc1F` (stereo unspecified): 17.2%; `COc1ccc(Cc2nnc(SC)[nH]c2=O)cc1`: -10.4%; `Clc1ccc(Nc2nc(-c3cccs3)cs2)nc1`: 70.3% (active).
With `CC(=O)Nc1ccccc1OC(C)C(=O)N1CCC(C)CC1` (stereo unspecified) the figure was -7.84%; with `CC(CNC(=O)c1ccc(Br)o1)NC(=O)c1ccc(Br)o1` (stereo unspecified), 10.2%.
Turning to `CCN(CC(=O)NCCCN1CCOCC1)S(=O)(=O)c1cc(Cl)ccc1Cl`, the inhibition is 10.6%.
With `Cc1ccc(C)c(C(=O)N2CCC(n3nccc3NC(=O)C3CC3)CC2)c1` the figure was -24.8%.
Next, `COc1ccc(CCNC(=O)c2cc(-c3ccc4c(c3)OCO4)on2)cc1OC`: -10.3%.
Consider `O=C(O)CCCN1C(=O)C2C3c4ccccc4C(c4ccccc43)[C@@H]2C1=O` (stereo partly specified), for which the inhibition is -10.8%.
On to `O=C(NCc1ccncc1)C1CCCN(S(=O)(=O)c2ccc(Br)cc2)C1` (stereo unspecified), for which the inhibition is -9.96%.
Turning to `CCOc1ccccc1CNS(=O)(=O)c1cc(-c2cc(C)no2)ccc1C`, the inhibition was -5.31%.
With `O=C(Nc1ccccc1N1CCCCC1)c1cccc(F)c1` the figure was 16.3%; with `Cc1ccc(Cl)cc1NC(=O)c1ccccn1`, 31.5% (active); with `O=C(Nc1ccc(N2CCCC2=O)cc1)c1cncc(Br)c1`, -22%.
With `Cc1cccc(NC(=O)c2nc[nH]c2C(=O)NCC(=O)OCc2ccccc2)c1` the figure was -6.49%.
Next, `COc1ccc(CCC(C)N2CCc3ccccc3C2)cc1` (stereo unspecified): -6.15%; `COc1cccc(CNC(=O)c2cccnc2Sc2ccc(Cl)cc2)c1`: -40.4%; `C=CCNC(=O)/C=C/c1ccc(C(C)C)cc1`: 96.1% (active).
On to `Cc1cccc2c1cnn2C(=O)CCC(=O)NC1CCCCC1`, for which the inhibition is -4.08%.
Next, `Cc1cc(NC(=O)CSc2nc3c(cc2C#N)CCCCC3)no1`: 78.8% (active).
With `COc1ccccc1C(=O)N(C1=NC(C)CS1)c1ccc(Cl)cc1` (stereo unspecified) the figure was -5.01%.
With `COC(=O)c1ccc(NCC(=O)N2CCCCCC2)cc1`, the inhibition is 110% (active).
`O=C(O)Cc1ccc(NC(=O)Nc2cccc3ccccc23)cc1`: the inhibition is -1.4%.
Next, `CN(C)c1ccc(C2N(C)C(=O)c3ccccc3N2C)cc1` (stereo unspecified): -12.6%; `NS(=O)(=O)c1cccnc1Nc1cccc(Cl)c1`: 15.1%; `O=C(COC(=O)Cn1cnc2ccccc21)Nc1cccc2c1C(=O)c1ccccc1C2=O`: -13.5%.
Next, `CC(=O)c1ccc(N2CCN(S(=O)(=O)c3ccc4c(c3)CC(=O)N4C)CC2)cc1`: 54.4% (active); `C[n+]1cc(-c2ccccc2)oc1-c1ccccc1`: 88.6% (active); `Cc1cccc(C)c1-n1c(C)cc(/C=C2\C(=O)NN(c3ccccc3)C2=O)c1C`: -7.74%.
With `O=C(Cc1ccccc1)Nc1cccc(C(=O)N/N=C/c2ccco2)c1` the figure was 23.9%; with `CCCC(=O)N(CCN1CCOCC1)c1nc2ccc(OCC)cc2s1`, 1.4%.
`Cc1cc(C)cc(NC(=O)N2CCCCCCC2)c1`: the inhibition is -6.48%.
With `O=C(NCCc1csc(-c2ccccc2)n1)c1ccccc1F` the figure was 40.5%.
With `COc1ccccc1CN1CC(C(=O)NCCc2cn[nH]c2)CCC1=O` (stereo unspecified) the figure was 22%; with `COc1cccc(-c2nc3ccc(N4CCN(C)CC4)cc3[nH]2)c1`, -25.4%.
With `O=C(Nc1ccc(F)cc1)c1cc2c(s1)CCCC2` the figure was 127% (active); with `O=C(Nc1ccncc1)c1ccccc1[N+](=O)[O-]`, 5.85%.
Consider `COc1ccc(Cl)cc1NC(=O)CCS(=O)(=O)c1ccc(Br)cc1`, for which the inhibition was -3.47%.
Next, `Cc1cccc(NC(=O)/C(=C\c2ccco2)NC(=O)c2ccccc2)c1`: -2.02%; `COc1cccc(NC(=O)NCCN2CCCCC2)c1`: 17.6%.
In the case of `CCCCc1nc2cc(C(=O)NCCc3cnn(C)c3)ccc2o1`, the inhibition was 36.3% (active).
Next, `CCOc1ccccc1NS(=O)(=O)c1cc2c3c(c1)C(C)C(=O)N3CCC2` (stereo unspecified): -4.9%; `Cc1cccc(N2C(=O)c3cccnc3C2=O)c1`: 23.8%; `O=C(NCc1ccco1)C1(c2ccc(Cl)cc2)CCCC1`: -3.65%.
Turning to `O=C(Nc1ccc(O)cc1)c1ccc(NC(=O)c2ccco2)cc1`, the inhibition was 32.1% (active).
For `Cc1oc2c(C)c3oc(=O)c(CC(=O)N[C@@H](CC(C)C)C(=O)N[C@@H](Cc4ccccc4)C(=O)O)c(C)c3cc2c1C`, the inhibition is -6.95%.
With `Cc1nc2ccc(C(=O)N/N=C/c3ccc(O)cc3)cc2[nH]1` the figure was 22.1%; with `Cc1ccc(C)c(NC(=O)c2ccc3nccnc3c2)c1`, 19.7%.
`CCc1ccccc1S(=O)(=O)Cc1ccc(C(=O)NCCc2ccccc2)o1`: the inhibition was 6.5%.
Next, `O=C(OCC(=O)c1c[nH]c2ccccc12)c1cccc(O)c1`: 69.8% (active).
As for `O=C1Nc2cc(C(=O)N3CCN(c4ccc(F)cc4)CC3)ccc2NC1CSCc1cccc(F)c1` (stereo unspecified), the inhibition was -13.8%.
With `N#Cc1ccc(-c2ccc(F)cc2)nc1Sc1ccccc1` the figure was -10%; with `COc1cccc(N(C(=O)C2COc3ccccc3O2)C(C(=O)NC2CCCCC2)c2ccc(O)cc2)c1` (stereo unspecified), -2.98%; with `COCc1cc(=O)n2[nH]c(C)c(-c3ccccc3)c2n1`, 8.24%.
With `CCN1CCN(Cc2c(O)ccc3c(=O)c(-c4ccc(OC)c(OC)c4)c(C(F)(F)F)oc23)CC1` the figure was 21.4% (active); with `COc1cc2c(cc1OC)CN(CC(=O)Nc1ccc(F)cc1)CC2`, -6.84%.
Turning to `O=[N+]([O-])c1ccc(NC(=S)N2CCN(c3ccccn3)CC2)cc1`, the inhibition is -11.7%.
Regarding `Nc1nc(NC(=O)/C=C/c2ccccc2)nn1-c1ccccc1`, the inhibition is 27%.
Turning to `Cc1ccc2oc(C(=O)N3CCN(C)C[C@@H]3C(C)C)c(C)c2c1`, the inhibition is 42.3% (active).
As for `COC(=O)CSc1nccc(-c2cccs2)n1`, the inhibition is 46.2%.
As to `COc1ccc(C(=O)Nc2cc(C)c(NC(=O)c3ccccc3OC)cn2)cc1`, the inhibition was 37%.
With `CC(C)(C)c1ccc(CN2C(=O)c3ccccc3S2(=O)=O)cc1` the figure was 32.5%; with `COc1cc(Cl)ccc1OCc1cc(C(=O)N2CC[C@@H]3CCCC[C@H]3C2)no1`, 120% (active).
Next, `COc1ccc(-c2cc(C(=O)N(C)Cc3ccccc3)c3ccccc3n2)cc1`: -2.41%.
`O=C(NC1CCCC1)C(c1c(F)cccc1Cl)N(C(=O)c1csnn1)C1CC1` (stereo unspecified): the inhibition is -2.62%.
Turning to `CCCc1c(C(=O)Nc2ccc(F)cc2)cnn1-c1ccccc1`, the inhibition is 58.3% (active).
With `COCCn1c(SCC(=O)Nc2nc(C)cs2)nnc1C(C)C` the figure was -5.99%; with `COc1cc(C2C3=C(CCCC3=O)OC3=C2C(=O)CCC3)ccc1OCC(=O)Nc1ccccc1`, 37.9%; with `COc1cccc(/C=C2\C=C(c3ccc(C)cc3)OC2=O)c1OC(C)=O`, 11.6%.
Next, `CC(C)CC(NC(=O)C1CCCN1C(=O)[C@@H](C)NC(=O)OCc1ccccc1)C(=O)NCC(N)=O` (stereo partly specified) (Cbz-[dA][ξP][ξL]G-NH2): -3.42%.
